± gives the standard deviation.
tested on: MILI (PIWIL2) piRISC loaded with piRNA #1 (26 nt); assay: pre-steady-state target cleavage rate (min^-1); guide: piRNA #1 5'p-UGAGGUAGUAGGUUGUAUAGUAUCCA; MIWI and MILI are mouse PIWI proteins and EfPiwi is from a freshwater sponge; tags in brackets are library labels; higher = faster piRNA-guided slicing of the target; details: auxiliary factor: 500 nM mouse GTSF1
Outline: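 Cleave-'n-Seq reactions paired 0.1 nM transcribed, DNA-blocked target RNA library with 1 nM active affinity-purified piRISC holding one synthetic guide, plus or minus 500 nM GTSF1 partner protein, in HEPES–potassium acetate buffer at 33 °C for 0–8 or 0–960 min. After sequencing of uncleaved targets and normalisation to depth and weakly complementary targets, the pre-steady-state cleavage rate was taken from a burst-and-steady-state fit. Three trials were pooled, and k3 was capped at 0.0001 min^-1.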

| Sequence | pre-steady-state target cleavage rate |
| --- | --- |
| GGAGACCUUACUAUACAAGCUACUUCCUCA | 0.149 ± 0.021 |
| GGAGACCUAUGAUAUCAUGCUACUACCUCA | < 0.0001 |
| GGAGACCUAUCUAAACAUCCUACUACCUCA | 0.116 ± 0.015 |
| GGAGAGCAUACUAUAGAACCUACUACCUCA | 0.142 ± 0.012 |
| GGAGACCUAUGAUUACAAGCUACAACCUCA | 0.0159 ± 0.0045 |
| GGAGACCUAUGUAUACAACCUACUACCCA | 0.0226 ± 0.0055 |
| GGAGAGGAUACUAUAGUUCCUACUACCUCA | 0.18 ± 0.015 |
| GGAGACCUAUGAAUACAAGCUACUACCUGA | 0.017 ± 0.0038 |
| GGAGACCUAUGUAUACAACCUAAUACCUCA | 0.0196 ± 0.0049 |
| GGAGACCUAUGUAUACAACCUACUACCGUCA | 0.0528 ± 0.0094 |
| GGAGACCUAUGAUUACAACCUACUACCUACA | 0.00666 ± 0.0024 |
| GGAGACCUAUGAUAUCAAGCUACAACCUCA | 0.00699 ± 0.0025 |
| GGAGACCUAUCUAUACAACCUACUACCUGCA | 0.103 ± 0.014 |
| GGAGACGUUACUAUUCAACCUACUACCUCA | 0.168 ± 0.011 |
| GGAGACCUUACUAUACAACGAACUACCUCA | 0.00385 ± 0.0021 |
| GGAGACCUAUGAAUACAACCUCACUACCUCA | 0.00378 ± 0.0031 |
| GGAGACCUAUCUAUACAAGGAACUACCUCA | 0.0048 ± 0.002 |
| GGAGACCUAUGUAUUCAUCCUACUACCUCA | 0.0771 ± 0.011 |
| GGAGUGGUUACUAUAGAACCUACUACCUCA | 0.175 ± 0.014 |
| GGAGACCUAUCUAUACAACCUACUACACUCA | 0.179 ± 0.022 |
| GGAGACCUAUGUAAACAACCUACUUCCUCA | 0.00599 ± 0.002 |
| GGAGACCUAUCUAUAGAACCUACUACGUCA | 0.0269 ± 0.0089 |
| GGAGACCUAUGUAUACAACCUACUACCACA | 0.0991 ± 0.01 |
| GGAGACGAUACUAUACUUCCUACUACCUCA | 0.242 ± 0.016 |

Reference: the supplement of paper PMC10338343
